# Sampled rows, rich in hits. Any-hit rate of the full collection: about 3.1%.
# GDH-TPI counter-1: GDH-TPI coupled enzyme inhibition counter-screen; GDH-TPI coupled enzyme counterscreen, NADH absorbance; inhibition, % at 4.8 µM; 360,000 tested, 1.2% active; AID 588335; in the data active = inhibition above about 30%;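 note: 0% = DMSO wells and 100% = wells lacking the enzyme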
# Mtb FBA inh: Mtb fructose-bisphosphate aldolase inhibition. P9WQA3. purified M. tuberculosis FBA, fluorescence read-out. inhibition, % at 1 µM. 360,000 tested, 2.3% active. AID 588726;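 note: 0% = vehicle and 100% = reference inhibitor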
# Target sequence (P9WQA3 whole entry, looked up): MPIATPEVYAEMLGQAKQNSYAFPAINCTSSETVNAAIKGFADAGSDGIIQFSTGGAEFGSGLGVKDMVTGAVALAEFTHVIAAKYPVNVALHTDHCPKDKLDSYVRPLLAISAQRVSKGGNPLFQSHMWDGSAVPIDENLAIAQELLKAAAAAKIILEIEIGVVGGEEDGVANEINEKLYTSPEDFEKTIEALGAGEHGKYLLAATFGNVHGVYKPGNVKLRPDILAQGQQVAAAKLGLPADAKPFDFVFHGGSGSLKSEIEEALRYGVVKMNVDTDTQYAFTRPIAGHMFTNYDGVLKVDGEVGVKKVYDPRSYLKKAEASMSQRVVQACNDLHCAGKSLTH
# FadD28 FP inh: M. tuberculosis FadD28 bisubstrate binding inhibition; FadD28 bisubstrate probe binding, fluorescence polarization; inhibition, % at 12.5 µM; 360,000 tested, 0.22% active; AID 588549; in the data active = inhibition above about 8.5%, passing the limit was not always enough
# BioA inh: blocks M. tuberculosis BioA enzyme activity; purified M. tuberculosis BioA enzyme, plate reader; inhibition, % at 9.99 µM; 360,000 tested, 0.096% active; in the data active = inhibition above about 40%
# SARS 3CLpro inh: SARS-CoV 3CLpro protease inhibition | inhibition, % at 6 µM | P0C6X7 | 290,000 tested, 0.14% active | recombinant SARS-CoV 3CLpro, quenched FRET peptide cleavage; in the data active = inhibition above about 12%
# Mtb FBA confirm: Mtb FBA inhibition, confirmed; shares compounds with Mtb FBA inh; purified M. tuberculosis FBA, fluorescence read-out; inhibition, % at 1 µM; 5,600 tested, 78% active;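 note: 0% = vehicle wells and 100% = reference inhibitor wells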
# GDH-TPI counter-2: GDH-TPI inhibition counter-screen for FBA inhibitors; inhibition, % at 1 µM; 5,600 tested, 81% active; shares compounds with Mtb FBA inh; GDH-TPI coupled enzyme counterscreen, fluorescence; in the data active = inhibition above about 10%
# GDH-TPI dose: counter-screen for M. tuberculosis FBA inhibitors: GDH-TPI dose response | IC50, µM | shares compounds with Mtb FBA inh | GDH-TPI coupled enzyme assay, fluorescence, artifact counterscreen | 170 tested, 79% active; call rule not given here
# * hit, by the source's call; nt = no result shown; + = active, no number. Cut-off read from the data, not from the text of the source, unless noted: active = inhibition above about 27%; inactive = the rest.
SMILES,GDH-TPI counter-1,Mtb FBA inh,FadD28 FP inh,BioA inh,SARS 3CLpro inh,Mtb FBA confirm,GDH-TPI counter-2,others
COC(=O)c1sc(NC(=O)/C=C/c2ccc(C)cc2)nc1C,-3.3,1.2,-3.0,nt,1.8,nt,nt,
Cc1noc(C)c1S(=O)(=O)Nc1ccc2c(c1)C(=O)N([C@@H](C)CO)C[C@@H](C)[C@@H](CN(C)Cc1ccc3c(c1)OCO3)O2,nt,nt,nt,2.2,nt,nt,nt,
CC(C)NC(=O)Cn1c(SCC(=O)N2CCc3ccccc3C2)nc2ccccc21,3.5,0.8,-4.2,-0.1,0.4,nt,nt,
CCOC(=O)C1=C(C)NC(C)=C(C(=O)OC)C1c1cccc(Cl)c1Cl (configuration not stated),8.8,40.9*,-1.8,1.7,-0.8,10.6,3.0,GDH-TPI dose=>10
Cc1ccc(/C=N/NC(=O)c2cc3c(ccc4ccccc43)o2)o1,22.1,5.3,-1.6,0.9,-13.1,nt,nt,
C[C@@H]1CN([C@@H](C)CO)S(=O)(=O)c2ccc(C3=CCCCC3)cc2O[C@@H]1CN(C)C(=O)C1CCOCC1,nt,nt,nt,0.1,nt,nt,nt,
COc1cccc2[nH]c(C(=O)NC(C)c3ccccc3)cc12 (configuration not stated),-6.0,49.9*,-3.4,1.2,2.3,155.7*,116.8*,
CCC(=O)c1c[nH]c(C(=O)NCc2cccc(C(F)(F)F)c2)c1,5.1,79.2*,-0.7,-4.4,0.1,+,+,
COc1ccc(CCNC(=O)COc2ccc(S(=O)(=O)N3CCOCC3)cc2C)cc1,0.0,104.5*,-1.2,-2.1,-4.7,126.5*,103.9*,
CC(C)n1c(=O)c2ccccc2n1Cc1cn(C2CCCC2)nn1,nt,101.0*,-3.8,0.0,nt,89.6*,60.3*,
COc1ccc(C2CC(=O)c3cnc(NC(=O)c4ccco4)nc3C2)cc1 (configuration not stated),4.8,-2.0,-2.9,2.6,-10.6,nt,nt,
CO[C@@H]1CN(C)C(=O)c2cc(NC(=O)Nc3ccc(C(F)(F)F)cc3)ccc2OC[C@@H](C)NC[C@@H]1C,nt,nt,nt,4.9,nt,nt,nt,
O=C(N[C@H]1C=C[C@@H](CC(=O)N2CCCCC2)O[C@H]1CO)c1ccc2c(c1)OCO2,nt,nt,nt,-2.8,nt,nt,nt,
Cc1ccc(-n2c(N)c(C#N)c(-c3ccc(Cl)cc3)c(C#N)c2=O)cc1,14.6,4.4,-2.1,-0.8,-8.5,nt,nt,
COc1ccc(CCn2c(N)c(C#N)c3nc4ccccc4nc32)cc1OC,9.8,16.0,-0.3,-2.2,-0.6,nt,nt,
CCCN(C)C[C@H]1OCCCC[C@H](C)Oc2ccc(NS(=O)(=O)c3ccccc3)cc2C(=O)N([C@H](C)CO)C[C@H]1C,nt,nt,nt,-2.9,nt,nt,nt,
COc1ccc(NC(=O)N(C)C[C@@H]2Oc3c(NC(=O)Nc4ccc5c(c4)OCO5)cccc3C(=O)N([C@H](C)CO)C[C@@H]2C)cc1,nt,nt,nt,7.5,nt,nt,nt,
COCC(C)NC(=O)CCS(=O)(=O)c1nc(-c2ccc(OC)cc2)cc(C(F)(F)F)n1 (configuration not stated),36.4*,77.5*,-7.0,0.1,-2.2,+,+,
CC(=O)N(C)C1(c2nnnn2CCOC(=O)Nc2ccc(Cl)cc2)CCCCC1,-15.1,52.2*,-5.2,0.2,-7.7,12.7,4.4,
COc1ccc2cc(CCNC(=O)c3ccc(S(=O)(=O)N4CCOCC4)cc3)c(=O)[nH]c2c1,15.1,78.5*,-3.9,-1.6,-2.9,105.2*,85.1*,
CCOC(=O)COc1ccc2c(c1)C(=O)CC1(CCCCC1)O2,23.8,53.2*,-2.0,nt,2.4,89.1*,76.6*,
Cc1nc2oc(C(=O)c3ccccc3)c(N)c2c2c1COC(C)(C)C2,17.5,5.6,-0.5,-1.9,-3.6,nt,nt,
COc1cccc2[nH]c(=O)c(-c3ccccc3)cc12,9.2,71.2*,-2.9,1.0,4.8,46.6*,38.6*,
COC(=O)c1c(S(N)(=O)=O)c2ccccc2n1C,-2.5,32.8*,-1.4,1.1,-5.2,+,+,
O=C(CCN1C(=O)NC2(CCCC2)C1=O)Nc1ccc(-c2nc3ccccc3s2)cc1,26.5,40.0*,-4.5,-5.1,nt,173.9*,119.2*,
SMILES,GDH-TPI counter-1,Mtb FBA inh,FadD28 FP inh,BioA inh,SARS 3CLpro inh,Mtb FBA confirm,GDH-TPI counter-2,others
C[C@@H]1CN([C@@H](C)CO)C(=O)c2cc(NS(=O)(=O)c3ccc(Cl)cc3)ccc2O[C@H]1CN(C)Cc1ccc2c(c1)OCO2,nt,nt,nt,-2.4,nt,nt,nt,
CN1C(=O)c2cc(NC(=O)c3cccc(Cl)c3)ccc2OC[C@H]2O[C@@H](CC(=O)NC3CCCCC3)CC[C@H]21,nt,nt,nt,-1.2,nt,nt,nt,
CN(Cc1ccccc1)C(=S)Nc1ccc(OC(F)F)cc1,12.0,0.1,4.7,nt,1.2,nt,nt,
COc1cccc2[nH]c3c(N4CCCCC4)ncnc3c12,11.3,14.8,-0.9,0.2,2.3,nt,nt,
CN(C)C(=O)[C@@H]1[C@@H](CO)[C@@H]2Cn3c(ccc(-c4ccc(F)cc4)c3=O)[C@@H]2N1C(=O)c1ccccn1,nt,nt,nt,-1.9,nt,nt,nt,
CCCC(=O)N1CCN(c2nc(CC(C)C)c3c(c2C#N)CCC3)CC1,9.1,31.6*,-0.8,0.8,3.8,159.2*,119.6*,
CC(C)c1nc2oc3c(NCC4CCCO4)ncnc3c2c2c1CCC2 (configuration not stated),9.3,56.6*,-2.5,0.6,0.4,180.9*,151.0*,
COc1ccc(S(=O)(=O)N2C[C@@H](O)COC[C@@H]3O[C@@H](CC(=O)NCCN4CCCCC4)CC[C@H]32)cc1,nt,nt,nt,-3.0,nt,nt,nt,
CNC(=O)c1[nH]cnc1C(=O)Nc1cccc(OC)c1,7.8,71.2*,-0.2,0.2,-1.7,+,198.9*,
COc1ccc(NC(=O)N(C)C[C@@H]2Oc3ccc(NS(=O)(=O)c4ccc(Cl)cc4)cc3C(=O)N([C@H](C)CO)C[C@H]2C)cc1,nt,nt,nt,4.1,nt,nt,nt,
CCCC(=O)N=C1SC2CS(=O)(=O)CC2N1c1ccc(-c2nc3ccc(C)cc3s2)cc1 (configuration not stated),16.3,53.2*,-3.6,-2.1,1.7,140.6*,103.0*,
CCOC(=O)c1cc(-c2ccccc2)nc2nc(N3CCCCC3)sc12,-9.6,18.2,-1.3,nt,-2.8,nt,nt,
CCC(C)n1c(-c2ccco2)nc2nc3ccccc3nc21 (configuration not stated),nt,nt,nt,nt,-3.6,nt,nt,
C=C(C)c1cccc(C(C)(C)NC(=O)Nc2ccc(C)cn2)c1,-1.1,-0.2,-1.8,nt,3.4,nt,nt,
O=C(COc1ccc2c(c1)C(=O)CC1(CCCCC1)O2)NCc1ccccc1,2.2,36.4*,-0.6,0.1,-2.7,62.5*,48.4*,
CCc1ccc(/C=C(/C#N)C(N)=S)s1,3.8,3.7,-0.3,-1.8,-0.7,nt,nt,
O=C(Nc1ccc2c(c1)OCO2)C1Cc2c(-c3ccc4c(c3)OCO4)ccnc2O1 (configuration not stated),-6.2,35.8*,-3.6,0.2,nt,77.0*,60.8*,
CC(C)c1ccc(NC(=S)Nc2cccc3ccccc23)cc1,8.8,30.1*,-5.8,-0.4,10.0,68.3*,54.7*,
N#Cc1c(C(F)(F)F)cc(-c2ccco2)nc1SCc1ccncc1,-0.5,28.6*,-4.0,0.7,-1.7,56.2*,32.4*,
Cc1ccc2nc(-c3ccc(NC(=O)CNC4CC4)cc3)sc2c1,14.4,27.7*,-2.4,nt,3.3,48.1*,39.0*,
COc1cccc(C2CN(c3ccc(F)cc3F)N=C2c2cccs2)c1OC (configuration not stated),4.6,85.6*,-4.9,-0.7,-1.8,168.5*,120.5*,
Cc1cc(=O)[nH]c(NN=Cc2c(Cl)cccc2Cl)n1,17.0,-1.6,-2.9,1.2,nt,nt,nt,
